Screen size: about 310,000 compounds; about 14,000 (4.5%) showed an effect of 50% or more. The effect is printed as a negative number. The sample as a whole holds a higher share of strong results than the screen did.
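Further: peak tail current of the secondary pulse compared with the same well before compound.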

human ether-à-go-go-related gene (hERG) potassium channel, sequence (Q12809 whole entry, looked up): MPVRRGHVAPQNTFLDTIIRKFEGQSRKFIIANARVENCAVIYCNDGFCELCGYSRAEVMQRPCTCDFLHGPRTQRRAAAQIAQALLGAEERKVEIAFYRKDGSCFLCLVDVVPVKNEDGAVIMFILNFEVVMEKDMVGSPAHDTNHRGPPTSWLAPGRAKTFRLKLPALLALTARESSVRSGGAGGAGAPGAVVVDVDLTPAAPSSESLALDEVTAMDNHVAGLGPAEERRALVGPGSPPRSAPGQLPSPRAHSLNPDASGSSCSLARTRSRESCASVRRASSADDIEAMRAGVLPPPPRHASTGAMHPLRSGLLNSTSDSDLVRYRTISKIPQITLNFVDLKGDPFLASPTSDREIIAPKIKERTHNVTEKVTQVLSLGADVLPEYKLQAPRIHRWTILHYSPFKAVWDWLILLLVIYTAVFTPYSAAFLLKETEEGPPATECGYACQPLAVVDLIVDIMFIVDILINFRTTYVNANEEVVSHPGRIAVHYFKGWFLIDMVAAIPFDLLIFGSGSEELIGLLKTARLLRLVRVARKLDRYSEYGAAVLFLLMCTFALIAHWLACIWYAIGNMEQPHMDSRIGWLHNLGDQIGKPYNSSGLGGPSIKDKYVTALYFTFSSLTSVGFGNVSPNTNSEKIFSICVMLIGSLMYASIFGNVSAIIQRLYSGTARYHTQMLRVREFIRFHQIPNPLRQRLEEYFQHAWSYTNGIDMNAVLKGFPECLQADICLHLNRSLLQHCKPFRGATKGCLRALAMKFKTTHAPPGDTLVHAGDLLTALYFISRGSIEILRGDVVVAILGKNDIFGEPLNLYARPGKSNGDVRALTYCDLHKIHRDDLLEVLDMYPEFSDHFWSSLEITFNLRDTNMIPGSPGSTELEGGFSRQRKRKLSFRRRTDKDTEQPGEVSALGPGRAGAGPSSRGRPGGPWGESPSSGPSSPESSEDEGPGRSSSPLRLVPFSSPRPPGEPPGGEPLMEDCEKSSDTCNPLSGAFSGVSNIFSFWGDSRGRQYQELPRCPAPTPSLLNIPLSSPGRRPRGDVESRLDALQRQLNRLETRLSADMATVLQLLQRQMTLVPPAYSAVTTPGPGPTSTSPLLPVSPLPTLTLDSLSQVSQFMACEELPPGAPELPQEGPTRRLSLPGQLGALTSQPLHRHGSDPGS

This assay concerns the target human ether-à-go-go-related gene (hERG) potassium channel (human, UniProt Q12809). As to the kind of experiment: primary screen, population patch clamp on CHO cells stably expressing hERG; higher = less effect of the substance.
With `Cc1cc(C)c(C)c(S(=O)(=O)NCCN2CCOCC2)c1C`, the “hERG current change (%, negative = inhibition) at 10uM” value turned out to be -9.48%. In the case of `COc1ccc(-c2nn(-c3ccccc3)cc2CO)cc1` it was 4.56%; in that of `Cc1ccccc1N1CCN(CC(=O)NCc2ccc(Cl)cc2)CC1`, -27%; in that of `O=C1CC(N2CCN(c3ccc(O)cc3)CC2)C(=O)N1Cc1cccs1` (stereo not shown), -7.15%.

As for `CC1CC(C)CN(CCCNC(=O)c2ccc3nc(N4CCCCC4)sc3c2)C1` (stereo not shown), the “hERG current change (%, negative = inhibition) at 10uM” value turned out to be -47.5%. For `CN(C)c1ccc(Nc2cc(Cl)ncn2)cc1`, the “hERG current change (%, negative = inhibition) at 10uM” value is on record as 1.65%. In the case of `O=C(NCc1ccccc1)Nc1cccn(Cc2ccccc2Cl)c1=O` it was 18.8%; in that of `Cc1ccc(S(=O)(=O)Cc2ccc(C(=O)N3CCN(c4ccc(F)cc4)CC3)o2)cc1`, -69.5%. As for `COc1ccccc1CNC(=O)COC(=O)Cc1ccc(F)cc1`, the figure is 8.81%; as for `COc1ccc(CN(C(=O)CN2C(=O)c3ccccc3S2(=O)=O)C(C(=O)NCC2CCCO2)c2ccco2)cc1` (stereo not shown), -4.57%; as for `Cc1ccc(NS(=O)(=O)c2ccc(C(=O)N3CCC3)cc2)cc1`, 15.7%. On to `COc1cc(CNCc2ccccn2)ccc1OCc1ccc(Cl)cc1Cl.Cl`, for which the “hERG current change (%, negative = inhibition) at 10uM” value is on record as -58.1%.

In the case of `Cc1ccc(C)c(NC(=O)COC(=O)CCCN=C2NS(=O)(=O)c3ccccc32)c1`, the “hERG current change (%, negative = inhibition) at 10uM” value is listed as 4.55%. In the case of `Cc1cc(Cl)c(OCCOCCN2CCC(C)CC2)c(Br)c1.O=C(O)C(=O)O` it was -57.6%. As for `COc1ccc(C(=O)NC2CCCCC2)cc1OC1CCN(C(C)C)CC1`, the figure is -69.7%. In the case of `O=C(Nc1cccc(S(=O)(=O)N2CCCCC2)c1)c1ccc2c(=O)n3c(nc2c1)CCCCC3` it was -64.5%; in that of `CCOc1cc(CN2CCCC(C(=O)c3cccc(C(F)(F)F)c3)C2)ccc1O` (stereo not shown), -61.2%; in that of `COc1ccc(CN2CCc3c([nH]c4ccccc34)C2)cc1Br`, -45.9%.

On to `COc1ccccc1CN1CCN(Cc2ccc3ccccc3c2)CC1.O=C(O)C(=O)O`, for which the “hERG current change (%, negative = inhibition) at 10uM” value was -36.7%.

Consider `N#Cc1c(NC(=O)CSc2ncccn2)oc(-c2ccccc2)c1-c1ccccc1`, for which the “hERG current change (%, negative = inhibition) at 10uM” value is reported as 25.2%. As for `CC1CCc2c(sc3nc(CN4CCOCC4)nc(N4CCc5ccccc5C4)c23)C1` (stereo not shown), the figure is -8.23%. As for `CCN1CCN(c2ccc(S(=O)(=O)N3CCCCC3)cc2NC(=O)c2cccc(F)c2)CC1`, the figure is -34.6%; as for `O=C(NC1CCSc2ccccc21)c1cccc([N+](=O)[O-])c1` (stereo not shown), -21.1%. In the case of `O=C(CN1CCCCCC1)Nc1c(Cl)cc(Cl)cc1Cl` it was -5.28%; in that of `Cl.O=C(OCCN1CCOCC1)c1cccs1`, 6.58%. In the case of `COc1cc(C(=O)NCCC(c2ccccc2)c2ccccc2)cc(OC)c1OC`, the “hERG current change (%, negative = inhibition) at 10uM” value is 0.15%.

Regarding `CCCCN(c1ccccc1)S(=O)(=O)c1cccc(C(=O)O)c1`, the “hERG current change (%, negative = inhibition) at 10uM” value is on record as 5.27%. As for `O=C(c1cc(C2CC2)on1)N1CCCC(N2CCN(c3ccc(F)cc3)CC2)C1` (stereo not shown), the figure is -63.7%; as for `CN(c1ccc(C(=O)N2CCCCC2)cc1)S(=O)(=O)c1cccs1`, 8.46%. As for `c1coc(-c2nc3ccccc3nc2-c2ccco2)c1`, the figure is -4.79%; as for `CCCC(c1nnnn1Cc1cccs1)N1CCN(c2nc3ccccc3s2)CC1` (stereo not shown), -22.4%; as for `COc1ccc(C(=O)OCC(=O)c2cc(C)n(CC3CCCO3)c2C)cc1[N+](=O)[O-]` (stereo not shown), -42.9%.

Consider `Cc1ccc(CSCCNC(=O)c2ccc(C)cc2)cc1`, for which the “hERG current change (%, negative = inhibition) at 10uM” value stood at 19.1%. Regarding `Cc1cc(-c2nnc3n2N=C(c2ccc(-c4ccccc4)cc2)CS3)n[nH]1`, the “hERG current change (%, negative = inhibition) at 10uM” value is on record as -15.7%. In the case of `COc1ccc(C2=Nc3ccc(C)cc3C(c3ccccc3)N2CC(=O)NN)cc1` (stereo not shown) it was -23.2%.

In the case of `CCC(C)(C)NC(=O)C(c1ccc(OC)cc1)N(C(=O)CCC(=O)Nc1cc(C)on1)c1ccc(OC)c(OC)c1` (stereo not shown), the “hERG current change (%, negative = inhibition) at 10uM” value is 3.38%. Turning to `COc1ccc(S(=O)(=O)N2CCOCC2)cc1C(=O)N1CCCCC1`, the “hERG current change (%, negative = inhibition) at 10uM” value was -31.6%.

For `CC(C)(C)N(Cc1cc2ccccc2[nH]c1=O)C(=O)C1CCCCC1`, the “hERG current change (%, negative = inhibition) at 10uM” value was determined as -11.9%. As for `Cc1ccc2nc3c(nc2c1C)C(O)=C3O`, the figure is 6.68%; as for `COCCSc1ccccc1C(=O)Nc1ccccc1C(C)C`, 3.89%; as for `Cc1cccc2cc(-c3nc4c(C)cccn4c3NCc3ccco3)c(=O)[nH]c12`, -11.5%. With `O=C(Nc1ccccc1SCC1CSc2nc3ccccc3c(=O)n21)c1cccc(Cl)c1` (stereo not shown), the “hERG current change (%, negative = inhibition) at 10uM” value is given as -75.5%. In the case of `COc1ccc(S(=O)(=O)Nc2cc(C(=O)NCCCN3CCOCC3)ccc2N2CCOCC2)cc1` it was 25%; in that of `CCOc1ccc(/C=N/NC(=O)c2ccc(O)cc2)cc1CN1CC2CC(C1)c1cccc(=O)n1C2` (stereo not shown), 4.7%. Consider `COc1ccc(-n2c(-c3ccc(Br)cc3)c[n+]3c2CCC3)cc1.[Br-]`, for which the “hERG current change (%, negative = inhibition) at 10uM” value is listed as -56%. In the case of `CCOC(=O)C1CCN(C(=O)c2cccc(S(=O)(=O)N3CCc4ccccc43)c2)CC1` it was -56.4%.

`O=c1[nH]c2ccccc2cc1CN(c1ccccc1)S(=O)(=O)c1ccccc1`: the “hERG current change (%, negative = inhibition) at 10uM” value was 0.56%. For `COc1ccccc1N1CCN(C(=O)CN2C(=O)c3ccccc3C2=O)CC1`, the “hERG current change (%, negative = inhibition) at 10uM” value is given as 11.9%. As for `CC(C)Oc1ccccc1-c1cc(C(=O)N/N=C/c2cccnc2)c2ccccc2n1`, the figure is -51.1%. In the case of `CC(C(=O)N(C)Cc1ccccc1)N1CCN(C/C=C/c2ccccc2)CC1` (stereo not shown) it was -78.9%; in that of `CCCCS(=O)(=O)Nc1ccc(C(=O)NCC2CCCO2)cc1` (stereo not shown), -4.69%; in that of `CC(=O)Nc1ccc(OCC(O)CN2CCN(c3cccc(Cl)c3)CC2)cc1` (stereo not shown), -25.2%. For the molecule `COc1ccc(N(CC(=O)NCc2cccs2)S(=O)(=O)c2ccc(F)cc2)cc1`, the “hERG current change (%, negative = inhibition) at 10uM” value is -0.742%.

Take `COc1ccc(-n2cc(CNCCCn3ccnc3)c(-c3cccc(F)c3)n2)cc1`: the “hERG current change (%, negative = inhibition) at 10uM” value was -75.2%. For the molecule `Cc1nc(-c2ccc(NC(=O)Cc3ccccc3)cc2)cs1`, the “hERG current change (%, negative = inhibition) at 10uM” value is reported as 21.1%. As for `CCOC(=O)N1CCN(c2ncnc3c2[nH]c2ccc(F)cc23)CC1`, the figure is -2.67%; as for `O=C(c1ccc(S(=O)(=O)N2CCOCC2)cc1)N1CCc2ccccc2C1`, -4.25%. Consider `Cn1c(=O)n(Cc2ccco2)c(=N)c2c3c(sc21)CCC3`, for which the “hERG current change (%, negative = inhibition) at 10uM” value was -64.8%. As for `O=C(c1cccnc1)N1CCC(Oc2ccc(C(=O)N3CCCC(O)C3)cc2)CC1` (stereo not shown), the figure is -0.912%; as for `CCC(c1nnnn1CCOC)N1CCN(c2nc3ccccc3s2)CC1` (stereo not shown), -34.7%; as for `O=C(CCC(=O)Nc1ccccc1Cl)N/N=C/c1ccccc1`, 16.5%. As to `CCCn1nnnc1NCc1ccc(OC)cc1`, the “hERG current change (%, negative = inhibition) at 10uM” value was 15.3%. As for `O=C(c1ccco1)N1CCN(C(=O)c2cc(-c3ccccc3F)no2)CC1`, the figure is -15.8%; as for `O=C(Nc1nnc(SCc2ccc(F)cc2)s1)C1Cc2ccccc2CN1C(=O)c1ccco1` (stereo not shown), -6.55%. Turning to `COc1ccc(OC(C)C(=O)Nc2ccccc2F)cc1` (stereo not shown), the “hERG current change (%, negative = inhibition) at 10uM” value stood at 13.1%. As for `CCn1c(=O)c2c(nc(SCC(=O)NCC3CCCO3)n2C)n(C)c1=O` (stereo not shown), the figure is -0.794%. `CCn1c2ccccc2c2cc(NC(=O)COC(=O)c3cc(OC)c(OC)cc3OC)ccc21`: the “hERG current change (%, negative = inhibition) at 10uM” value turned out to be -3.41%. For the molecule `CC(C)=CCN1CCN(CCCn2cccn2)CC1CCO` (stereo not shown), the “hERG current change (%, negative = inhibition) at 10uM” value is reported as -11.8%. In the case of `O=C(CCCc1nc2ccccc2s1)NCc1cccnc1` it was 0.483%. In the case of `O=S(=O)(NCc1cccnc1)c1ccc(Cl)c(Cl)c1`, the “hERG current change (%, negative = inhibition) at 10uM” value was -10.9%. As for `CCCNS(=O)(=O)c1ccc(OCC(=O)N2CCc3ccccc3C2)c(C)c1`, the figure is -65.9%; as for `CCN(CC)S(=O)(=O)c1cc(C(=O)Nc2cc(C)[nH]n2)ccc1Cl`, -10.3%; as for `COc1ccccc1/C=N/NC(=O)CC(=O)NCc1ccccc1`, -2.25%. As for `Cc1ccc(CNC(=O)CN2CCCC(C)C2)cc1` (stereo not shown), the figure is -29.7%. In the case of `COc1ccc(CCNC(=O)C(=O)NCCCN2CCOCC2)cc1` it was 7.99%. Consider `C[C@H](NC(=O)C1CCN(S(=O)(=O)c2ccccc2)CC1)C(=O)NCc1cccc(C(F)(F)F)c1`, for which the “hERG current change (%, negative = inhibition) at 10uM” value is -2.33%. In the case of `Cc1ccc(Cl)c(OCCN2CCc3ccccc3C2)c1.Cl` it was -9.17%; in that of `CC(C)c1ccc(C2N3CC4([N+](=O)[O-])CN2CC([N+](=O)[O-])(C3)C4(C)C)cc1` (stereo not shown), 28.4%. In the case of `O=C(COc1ccc(Br)cc1)N(Cc1ccco1)C1CCS(=O)(=O)C1` (stereo not shown), the “hERG current change (%, negative = inhibition) at 10uM” value is listed as -50.6%.

As for `CC(C)COc1nc2ccccc2nc1N1CCN(C)CC1`, the “hERG current change (%, negative = inhibition) at 10uM” value is given as -72.9%. Turning to `COc1ccc(NC(=O)CN2C(=O)C(C)Oc3ccc(C)cc32)cc1` (stereo not shown), the “hERG current change (%, negative = inhibition) at 10uM” value is recorded as 3.11%. In the case of `COc1ccc(S(=O)(=O)N2CCC(C(=O)NC3(C)CCS(=O)(=O)C3)CC2)cc1OC` (stereo not shown) it was 7.87%. In the case of `O=C(COc1ccccc1)NCc1n[nH]c(=S)n1-c1ccccc1` it was 17.5%. As for `[O-][Cl+3]([O-])([O-])[O-].c1ccc(C[n+]2ccccc2)cc1`, the figure is -3.58%; as for `Cc1nn(CC(=O)Nc2ccc(Cl)c(S(=O)(=O)N(C)C)c2)c(C)c1[N+](=O)[O-]`, -61.3%. Consider `Cl.O=C(CN1CCCCC1)c1ccc2c(c1)OCO2`, for which the “hERG current change (%, negative = inhibition) at 10uM” value turned out to be -4.7%. In the case of `CC1=C(C(=O)OC(C)C)C(c2ccncc2)n2ncnc2N1` (stereo not shown) it was 0.568%; in that of `COc1cc(CNn2cn[nH]c2=S)cc(Br)c1OCc1ccccc1F`, 6.75%; in that of `CC1(c2ccc(OC(F)F)cc2)NC(=O)N(CC(=O)Nc2ccccc2)C1=O` (stereo not shown), -51.3%. In the case of `Cc1c(NC(=O)CSc2nnc3c4ccccc4n(CCc4ccccc4)c3n2)c(=O)n(-c2ccccc2)n1C` it was -27.2%. As for `CCOC(=O)N1CCC(N2C(=O)c3ccccc3C2Nc2cc(Cl)c(OC)cc2OC)CC1` (stereo not shown), the figure is -45.5%.

These data come from paper PMC4336329 (PLoS ONE, 2015).
